Laboratory results reported in PubChem BioAssay.
Calls of active or inactive are those of the source. The rule behind the calls is not given here.

Experiment: chitosan synthesis blockers in C. neoformans – flow cytometry, Cibacron Brilliant Red staining (AID 1347148);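 note: compound exposure lasted three days at 37 degrees C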
Settings: Cryptococcus neoformans chitosan, active compounds read low; at 10 µM unless noted

Fold fluorescence, inactive:
C=CC[C@H]1/C=C(\C)C[C@@H](C)C[C@@H](OC)[C@@H]2O[C@](O)(C(=O)C(=O)N3CCCC[C@@H]3C(=O)O[C@@H](/C(C)=C/[C@H]3CC[C@H](O)[C@@H](OC)C3)[C@@H](C)[C@H](O)CC1=O)[C@@H](C)C[C@H]2OC 13.5 [at 62.2 µM], OC[C@@H]1NC[C@@H](O)[C@H](O)[C@H]1O 7.48 [at 306.4 µM], C[C@H]1CNCCN1S(=O)(=O)c1cccc2cnccc12 3.94 [at 171.6 µM], COc1ccc(CC(N)C(=O)N[C@@H]2[C@H](O)[C@@H](n3cnc4c(N(C)C)ncnc43)O[C@H]2CO)cc1 (stereo partly drawn) 4.82 [at 106 µM], CCCCCCCCCCCC[C@H](O)C(=O)O 5.23, N#Cc1cc2c(OC[C@@H](O)CN3CCN(C(c4ccccc4)c4ccccc4)CC3)cccc2[nH]1 3.58 [at 107.2 µM], COc1ccc(CCN(C)CCC[C@@](C#N)(c2ccc(OC)c(OC)c2)C(C)C)cc1OC 7.65 [at 110 µM], O=C(O)c1ccc(-c2c3nc(c(-c4ccc(C(=O)O)cc4)c4ccc([n-]4)c(-c4ccc(C(=O)O)cc4)c4nc(c(-c5ccc(C(=O)O)cc5)c5ccc2[n-]5)C=C4)C=C3)cc1.[Mn+3] 4.93 [at 57 µM], CC(=O)O[C@@H]1C(=O)[C@]2(C)C([C@@H](OC(=O)c3ccccc3)[C@@]3(O)C[C@@H](OC(=O)[C@@H](O)[C@H](NC(=O)c4ccccc4)c4ccccc4)C(C)=C1C3(C)C)[C@@]1(OC(C)=O)CO[C@H]1C[C@H]2O (stereo partly drawn) 4.34 [at 58.6 µM], COC(=O)C1=C(C)NC(C)=C(C(=O)OCCN(C)Cc2ccccc2)[C@H]1c1cccc([N+](=O)[O-])c1 4.49 [at 104.3 µM], C[C@@H](/C=C/c1cccc(Oc2ccc(F)cc2)c1)N(O)C(N)=O 6.07 [at 158.1 µM], C[C@@](O)(C(=O)Nc1ccc(S(=O)(=O)c2ccccc2)cc1)C(F)(F)F 5.17 [at 133.9 µM], CC(C)COC[C@H](CN(Cc1ccccc1)c1ccccc1)N1CCCC1 8.48 [at 136.4 µM], CN=C(NC#N)Nc1ccc(C2=NNC(=O)C[C@@H]2C)cc1 7.2 [at 175.9 µM], C=C(C)[C@H]1CC[C@@]2(C(=O)O)CC[C@@]3(C)[C@@H](CC[C@H]4[C@]5(C)CC[C@@H](O)C(C)(C)[C@H]5CC[C@@]43C)[C@H]12 3.34 [at 109.5 µM], CCCCCCCCCCCCCCCCOC[C@@H](COP(=O)([O-])OCC[N+](C)(C)C)OC 4.86, C[C@@H](COc1ccccc1)N(CCCl)Cc1ccccc1 6.47 [at 164.6 µM], CCCCC(C)(C)[C@@H](O)/C=C/[C@H]1[C@H](C/C=C\CCCC(=O)O)C(=O)C[C@@H]1O 4.79
